# Values joined by “and” are separate entries in the source; they are usually repeats but may differ in a detail not shown here. Equal entries are not always repeated. Inconclusive results are not listed. A call without a number means that no potency is given here. Some structures have more than one record in an assay (separate samples or runs), and their calls can disagree. Active and inactive are the calls of the source. Unless noted, the call rests on the fitted dose curve; in most records, active means well fitted curve in the direction sought with a large enough effect; inconclusive means small, poorly fitted or top-dose-only effect, or another doubt; inactive means no such curve, though single readings can be large; an effect the other way counts as inactive or inconclusive.
# Tests used:
# [1] = Cell Viability - NIH 3T3 (AID 541); conditions: NIH 3T3 cell viability, qHTS; activity change, negative = cytotoxicity: at 92.2 µM (top of the series);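 further: cells exposed to compound for 40 hours; nearly all actives have a fitted effect of over 25% in size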; further: potency means the concentration at half of the fitted maximal effect
# Method in brief: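 qHTS format; 40 hr compound exposure, 37 °C; CellTiter-Glo luminescence (cellular ATP) read-out after 20 min at RT. Decrease in ATP = cytotoxicity; AC50 from standard Hill fit.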
# [2] = Cell Viability - HUV-EC-C (AID 542);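 further: cells exposed to compound for 40 hours; nearly all actives have a fitted effect of over 35% in size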
# Method in brief: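 Luminescent ATP read-out (CellTiter-Glo, 20 min room temperature) after 40 hr compound treatment of HUV-EC-C cells at 37 °C. Concentration-response data fitted with the standard Hill equation to give AC50; tamoxifen and doxorubicin served as positive controls.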
# [3] = Cellular Toxicity (caspase-3) HUV-EC-C (AID 656)
# Method in brief: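 Luminescent Caspase-Glo 3/7 readout after 16 h, 37 °C compound exposure of HUV-EC-C endothelial cells, 1000 per well, complete medium. AC50 derived by Hill fitting, with DMSO as baseline and 100 uM tamoxifen as full activation.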
# [4] = Cellular Toxicity (caspase-3) H-4-II-E (AID 663); conditions: Potency: caspase-3 activation;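 further: cells exposed to compound for 16 hr before readout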
# Method in brief: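 Caspase 3/7 activation measured in H-4-II-E cells in complete culture medium after 16 hr treatment at 37 °C, using luciferase-coupled substrate readout; AC50 values come from Hill-equation fits of normalized concentration-response data.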
# [5] = Cellular Toxicity (caspase-3) N2a (AID 665);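 further: compound exposure lasted 16 h at 37 °C before readout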
# Method in brief: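 Luminescent Caspase-Glo 3/7 readout in N2a mouse neuroblastoma cells after 16 h compound exposure at 37 °C. Signal scaled to DMSO (basal) and 10 uM staurosporine (100%). Concentration-response fitted with Hill equation for AC50.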
# [6] = Cellular Toxicity (caspase-3) NIH 3T3 (AID 666)
# Method in brief: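 NIH 3T3, 1000 cells/well, 5 hr settle then 16 hr compound at 37°C; Caspase-Glo 3/7, 20 min RT, luminescence. DMSO = basal, 100 uM tamoxifen = 100%. Hill-equation AC50, qHTS.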
# [7] = molecular target: Cytochrome P450 3A4 (Homo sapiens) (UniProt P08684); assay: qHTS Assay for Inhibitors and Substrates of Cytochrome P450 3A4 (AID 884); further: nearly all actives have a fitted effect of over 50% in size; further: potency means the concentration at half of the fitted maximal effect
# Sequence of Cytochrome P450 3A4 (Homo sapiens) (P08684 whole entry, looked up): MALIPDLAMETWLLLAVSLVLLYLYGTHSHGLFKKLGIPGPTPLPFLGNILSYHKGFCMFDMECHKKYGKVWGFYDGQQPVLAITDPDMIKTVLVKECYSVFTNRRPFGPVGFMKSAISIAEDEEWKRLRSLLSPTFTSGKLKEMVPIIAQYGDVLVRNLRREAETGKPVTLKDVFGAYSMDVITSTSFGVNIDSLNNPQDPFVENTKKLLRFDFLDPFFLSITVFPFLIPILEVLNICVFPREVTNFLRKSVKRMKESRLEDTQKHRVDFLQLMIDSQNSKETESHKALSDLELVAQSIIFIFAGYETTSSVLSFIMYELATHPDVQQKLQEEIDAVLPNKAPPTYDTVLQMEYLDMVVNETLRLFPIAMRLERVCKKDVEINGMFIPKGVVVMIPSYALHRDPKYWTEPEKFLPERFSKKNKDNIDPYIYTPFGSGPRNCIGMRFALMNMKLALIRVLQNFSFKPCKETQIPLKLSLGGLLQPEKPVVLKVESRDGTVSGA
# Method in brief: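 Luminescent readout of luciferin produced by CYP3A4 (20 nM) dealkylation of Luciferin-PPXE, 25 uM (its KM). NADPH-driven reaction ran 60 min at RT after 10 min compound preincubation; data scaled to 57 uM ketoconazole as 100% inhibition.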
# [8] = MultiTox-Fluor Cytotoxicity Assay - LYMP1-003 - Dead Cells (AID 961); further: nearly all actives have a fitted effect of over 70% in size; further: potency means the concentration at half of the fitted maximal effect
# Method in brief: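 Dead-cell protease release, detected as bis-AAF-R110 fluorescence at 485/520 nm, was measured in LYMP1-003 cells after 16 h compound treatment at 37 C. AC50 values came from Hill-modeled qHTS curves normalized to DMSO (0%) and 15 uM tetraoctylammonium bromide (100%).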
# [9] = Cell Viability - LYMP2-003 (AID 965);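 further: cells exposed to compounds for 24 h before reading; nearly all actives have a fitted effect of over 50% in size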; further: potency means the concentration at half of the fitted maximal effect
# Method in brief: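 CellTiter-Glo luminescence quantified ATP loss after 24 h compound treatment of LYMP2-003 lymphoblastoid cells at 37 C. Titration series were fitted with the standard Hill equation to give AC50.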
# [10] = molecular target: Estrogen receptor (Homo sapiens) (UniProt P03372); assay: qHTS assay for small molecule antagonists of estrogen receptor alpha signaling (AID 588513; active means well fitted curve in the direction sought with a large enough effect in the signal ratio, with a control signal flat, not every such curve was filed as active; the % refers to the signal ratio)
# Sequence of Estrogen receptor (Homo sapiens) (P03372 whole entry, looked up): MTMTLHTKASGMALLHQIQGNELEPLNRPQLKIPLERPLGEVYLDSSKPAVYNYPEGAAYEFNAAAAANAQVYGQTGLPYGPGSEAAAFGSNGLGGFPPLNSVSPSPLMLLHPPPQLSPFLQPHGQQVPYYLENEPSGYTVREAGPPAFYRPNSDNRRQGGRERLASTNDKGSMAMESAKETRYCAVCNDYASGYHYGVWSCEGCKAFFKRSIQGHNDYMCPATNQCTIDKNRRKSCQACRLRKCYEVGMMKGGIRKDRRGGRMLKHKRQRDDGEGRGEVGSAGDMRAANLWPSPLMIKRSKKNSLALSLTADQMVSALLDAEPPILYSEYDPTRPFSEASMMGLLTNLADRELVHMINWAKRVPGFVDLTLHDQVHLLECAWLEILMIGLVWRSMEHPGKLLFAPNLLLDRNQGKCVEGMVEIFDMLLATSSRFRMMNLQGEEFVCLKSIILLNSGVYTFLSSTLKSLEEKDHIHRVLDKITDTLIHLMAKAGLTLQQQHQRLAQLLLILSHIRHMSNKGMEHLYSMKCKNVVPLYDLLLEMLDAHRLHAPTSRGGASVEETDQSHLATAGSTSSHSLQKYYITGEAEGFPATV
# Method in brief: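 Antagonist mode: inhibition of 0.5 nM 17-beta-estradiol-driven beta-lactamase reporter in HEK 293 ER-alpha-UAS-bla cells, 18 h at 37C, CCF4 readout after 2 h at RT. Normalised to estradiol and DMSO; titration fitted to Hill.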
# [11] = molecular target: Estrogen receptor (Homo sapiens) (UniProt P03372); assay: qHTS assay for small molecule agonists of estrogen receptor alpha signaling (AID 588514; calls by dose curve; further: nearly all actives have a fitted effect of over 70% in size)
# Method in brief: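 Read-out: CCF4 fluorescence from a beta-lactamase reporter in ER-alpha-UAS-bla HEK 293 cells after 18 hrs of compound exposure at 37 C. Normalized to 20 nM 17-beta-estradiol (100%) and DMSO (0%).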
# [12] = molecular target: Glucocorticoid receptor (Homo sapiens) (UniProt P04150); assay: qHTS assay for small molecule antagonists of glucocorticoid receptor signaling (AID 588533; active means well fitted inhibition curve with a large enough effect in the signal ratio, with a control signal flat, not every such curve was filed as active; the % refers to the signal ratio;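 further: cells stimulated with 2 nM dexamethasone as agonist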; further: potency means the concentration at half of the fitted maximal effect)
# Sequence of Glucocorticoid receptor (Homo sapiens) (P04150 whole entry, looked up): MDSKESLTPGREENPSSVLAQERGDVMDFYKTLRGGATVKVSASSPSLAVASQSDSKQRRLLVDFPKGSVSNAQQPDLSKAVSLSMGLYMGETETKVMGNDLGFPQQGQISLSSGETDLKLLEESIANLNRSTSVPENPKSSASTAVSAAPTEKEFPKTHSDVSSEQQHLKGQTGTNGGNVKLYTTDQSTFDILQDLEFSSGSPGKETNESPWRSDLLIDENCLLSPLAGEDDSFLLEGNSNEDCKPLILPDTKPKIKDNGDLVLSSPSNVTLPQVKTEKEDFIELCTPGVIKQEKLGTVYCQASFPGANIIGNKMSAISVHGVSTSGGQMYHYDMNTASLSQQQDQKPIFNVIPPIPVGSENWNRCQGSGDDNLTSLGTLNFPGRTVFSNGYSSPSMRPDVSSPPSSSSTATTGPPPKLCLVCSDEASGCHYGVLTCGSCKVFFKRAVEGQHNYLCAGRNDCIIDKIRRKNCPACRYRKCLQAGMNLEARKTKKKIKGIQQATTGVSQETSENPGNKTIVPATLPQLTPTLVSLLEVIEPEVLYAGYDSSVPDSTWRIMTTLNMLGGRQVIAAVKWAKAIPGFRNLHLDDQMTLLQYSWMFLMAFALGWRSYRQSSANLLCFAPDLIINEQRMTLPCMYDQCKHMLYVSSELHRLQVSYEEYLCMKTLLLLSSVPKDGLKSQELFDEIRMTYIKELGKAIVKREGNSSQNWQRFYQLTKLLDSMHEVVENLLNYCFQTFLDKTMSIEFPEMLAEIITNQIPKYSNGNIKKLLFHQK
# Method in brief: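 Antagonist-mode qHTS: compound titrations added to GRE-bla HeLa cells, then dexamethasone 2 nM final; 18 h, 37 C. CCF4 FRET fluorescence normalized to dexamethasone and DMSO; IC50 from Hill fit.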
# [13] = molecular target: Vitamin D3 receptor (Homo sapiens) (UniProt P11473); assay: qHTS assay for small molecule antagonists of vitamin D receptor signaling (AID 588541; calls by dose curve; further: potency means the concentration at half of the fitted maximal effect)
# Sequence of Vitamin D3 receptor (Homo sapiens) (P11473 whole entry, looked up): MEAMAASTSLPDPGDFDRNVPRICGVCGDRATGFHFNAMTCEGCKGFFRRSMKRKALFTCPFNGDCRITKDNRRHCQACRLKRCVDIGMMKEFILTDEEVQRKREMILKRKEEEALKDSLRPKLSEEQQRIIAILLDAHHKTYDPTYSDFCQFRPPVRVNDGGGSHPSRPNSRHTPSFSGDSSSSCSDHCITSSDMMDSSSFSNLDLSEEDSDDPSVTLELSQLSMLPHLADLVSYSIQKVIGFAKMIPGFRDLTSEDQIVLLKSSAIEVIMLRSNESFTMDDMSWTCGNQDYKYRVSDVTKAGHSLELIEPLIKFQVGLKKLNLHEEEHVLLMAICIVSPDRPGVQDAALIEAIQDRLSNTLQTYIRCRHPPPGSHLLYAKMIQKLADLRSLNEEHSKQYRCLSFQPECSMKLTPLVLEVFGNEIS
# Method in brief: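 VDR-UAS-bla HEK293T cells (2000/well, 2% charcoal-stripped FBS) were treated with titrated compounds plus 1-alpha,25-dihydroxyvitamin D3 (50 nM or 3 nM final) for 16 h at 37 C. CCF4 beta-lactamase fluorescence was read; Hill fits gave IC50.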
# [14] = qHTS assay for small molecule agonists of the antioxidant response element (ARE) signaling pathway (AID 651741; active means well fitted activation curve with a large enough effect in the signal ratio; the % refers to the signal ratio; further: potency means the concentration at half of the fitted maximal effect)
# Method in brief: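 Beta-lactamase reporter expression driven by the antioxidant response element in HepG2 cells was detected by fluorescence with LiveBLAzer B/G FRET substrate (2 h, room temperature) following 16 h compound treatment at 37 C.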
# [15] = qHTS assay for small molecule activators of the nuclear factor-kappa B (NF-kB) signaling pathway (AID 651749; active means well fitted activation curve with a large enough effect in the signal ratio; the % refers to the signal ratio); conditions: NF-kB-bla ME-180 cells, beta-lactamase FRET ratio, 16 h; stronger effect = higher value
# Method in brief: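 Beta-lactamase reporter expression, controlled by NF-kB response elements in ME-180 cells, was quantified fluorometrically via FRET disruption; cells at 2,000/well had been incubated with 23 nL test compound for 16 hr.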
# [16] = molecular target: Nuclear receptor ROR-gamma (Homo sapiens) (UniProt P51449); assay: qHTS assay for small molecule antagonists of the retinoid-related orphan receptor gamma (ROR-gamma) signaling pathway (AID 651802); further: nearly all actives have a fitted effect of over 60% in size; further: potency means the concentration at half of the fitted maximal effect
# Sequence of Nuclear receptor ROR-gamma (Homo sapiens) (P51449 whole entry, looked up): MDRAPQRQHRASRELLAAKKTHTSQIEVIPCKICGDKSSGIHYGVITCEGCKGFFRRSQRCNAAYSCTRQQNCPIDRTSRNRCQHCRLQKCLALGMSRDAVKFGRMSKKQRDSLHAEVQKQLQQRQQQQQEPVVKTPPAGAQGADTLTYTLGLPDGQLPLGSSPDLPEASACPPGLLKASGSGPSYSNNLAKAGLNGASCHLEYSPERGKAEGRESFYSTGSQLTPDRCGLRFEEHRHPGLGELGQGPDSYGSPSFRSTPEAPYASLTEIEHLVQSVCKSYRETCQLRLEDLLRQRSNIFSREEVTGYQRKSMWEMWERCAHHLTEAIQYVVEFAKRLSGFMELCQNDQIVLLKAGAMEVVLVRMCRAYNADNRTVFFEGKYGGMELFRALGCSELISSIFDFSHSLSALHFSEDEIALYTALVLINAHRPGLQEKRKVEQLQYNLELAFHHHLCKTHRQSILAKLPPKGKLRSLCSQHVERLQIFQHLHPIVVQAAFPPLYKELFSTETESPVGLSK
# Method in brief: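 Luciferase read-out: ONE-Glo luminescence after 30 min at room temperature, following 16hr doxycycline induction at 37C, 5% CO2 of CHO cells with TET-inducible ROR and RORE-LUC reporter; decreased luminescence = reduced reporter activity.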
# [17] = qHTS assay for small molecule agonists of the antioxidant response element (ARE) signaling pathway measured by Nrf2-dependant transcriptional activity - cell viability counter screen (AID 720653; active means well fitted curve in the direction sought with a large enough effect in the repeat runs; an effect the other way counts as inactive or inconclusive); conditions: ARE-bla HepG2 viability, CellTiter-Glo ATP luminescence, 16 h; max response: stronger effect = lower value
# Method in brief: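 ARE-bla HepG2 cells (2,000/well) rested 5 hrs at 37C/5% CO2, then exposed to compounds in DMSO for 16 hrs. Viability was read in the same wells as intracellular ATP by luminescence, 30 min at room temperature after reagent addition.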
# [18] = qHTS assay for small molecule activators of the human pregnane X receptor (PXR) signaling pathway (AID 720659; call rule not given here)
# [19] = qHTS assay for cell viability of HEK293 cells (AID 743288); conditions: ATP luminescence (CellTiter-Glo), 18 h; max response: stronger effect = lower value; further: nearly all actives have a fitted effect of over 50% in size; further: potency means the concentration at half of the fitted maximal effect
# Method in brief: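 Readout is luciferase-coupled ATP content (CellTiter-Glo luminescence, 30 min room temperature) as a measure of metabolically competent cells. Parental HEK293 cells were plated 5 h or more before compound addition, then treated 18 h at 37 C.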
# [20] = MultiTox-Fluor Cytotoxicity Assay - LYMP1-003 - Live Cells (AID 962); further: potency means the concentration at half of the fitted maximal effect
# Method in brief: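 Readout: live-cell fluorescence (Ex/Em=405/510) from GF-AFC cleavage after 60 min MultiTox-Fluor reagent at room temperature. Lymphoblastoid LYMP1-003 cells, 16 hr compound treatment, 37 C. Concentration-response fitted to standard Hill equation for AC50.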
smiles,measurement,setting,value
c1ccc(COCc2ccccc2)cc1,"activity change, negative = cytotoxicity",[1],-5.87% (inactive)
same,Potency,[2],inactive
same,Potency,[3],inactive
same,Potency,[4],inactive
same,outcome,[5],inactive
same,outcome,[6],inactive
same,Potency,[7],inactive
same,Potency,[8],inactive
same,Potency,[9],inactive
same,outcome,[10],inactive
same,Potency,[11],inactive
same,Potency,[12],inactive
same,Potency,[13],inactive
same,Potency,[14],inactive
same,activation,[15],0.253% (inactive)
same,Potency,[16],inactive
same,max response,[17],3.34% (inactive)
Nc1ccc(-c2ccc(N)c(O)c2)cc1O,"activity change, negative = cytotoxicity",[1],-88.2% (active)
same,Potency,[4],inactive
same,outcome,[5],inactive
same,outcome,[6],inactive
same,outcome,[10],inactive
same,Potency,[13],inactive
same,Potency,[16],inactive
same,max response,[17],1.43% (inactive)
same,outcome,[18],inactive
C=CC(=O)OCCCCCCOC(=O)C=C,Potency,[1],7.94 µM (active)
same,Potency,[2],inactive
same,Potency,[3],inactive
same,outcome,[5],inactive
same,outcome,[6],inactive
same,Potency,[8],31.6 µM (active)
same,Potency,[9],39.8 µM (active)
same,outcome,[10],inactive
same,Potency,[12],39.8 µM (active) and inactive
same,Potency,[13],31.6 µM (active) and inactive
same,Potency,[14],29.8 µM (active)
same,outcome,[18],inactive
O=Nc1ccc(Nc2ccccc2)cc1,Potency,[1],31.6 µM (active)
same,outcome,[5],inactive
same,activation,[15],-1.21% (inactive) and -2.86% (inactive)
same,max response,[17],-2.32% (inactive) and -16.8% (inactive)
same,Potency,[19],39.8 µM (active) and 20 µM (active)
Cc1c(C(=O)O)c(O)cc2c1C(=O)c1c(O)c([C@H]3O[C@H](CO)[C@@H](O)[C@H](O)[C@H]3O)c(O)c(O)c1C2=O,"activity change, negative = cytotoxicity",[1],-80.4% (active)
same,Potency,[4],inactive
same,outcome,[5],inactive
same,Potency,[8],inactive
same,Potency,[20],inactive
same,outcome,[10],inactive
same,Potency,[11],inactive
same,Potency,[12],inactive
same,Potency,[13],inactive
same,Potency,[14],inactive
same,Potency,[16],26.6 µM (active)
same,outcome,[18],inactive
Oc1cc2c(cc1O)[C@H]1c3ccc(O)c(O)c3OC[C@@]1(O)C2,"activity change, negative = cytotoxicity",[1],-89.3% (active)
same,outcome,[5],inactive
same,outcome,[6],inactive
same,Potency,[20],50.1 µM (active)
same,outcome,[10],inactive
same,Potency,[11],inactive
same,Potency,[14],66.8 µM (active)
same,activation,[15],-1.98% (inactive)
same,Potency,[16],11.9 µM (active)
same,max response,[17],-29.6% (inactive)
same,outcome,[18],inactive
C/C=C/C=C/C=O,"activity change, negative = cytotoxicity",[1],-142% (active)
same,Potency,[3],inactive
same,Potency,[4],inactive
same,outcome,[5],inactive
same,outcome,[6],inactive
same,Potency,[7],inactive
same,Potency,[20],inactive
same,outcome,[10],inactive
same,Potency,[11],inactive
same,Potency,[14],37.6 µM (active)
same,activation,[15],-1.3% (inactive)
same,max response,[17],-19.3% (inactive)
same,max response,[19],-1.13% (inactive)
same,outcome,[18],inactive
O=C(OCC1CO1)C1CCCCC1C(=O)OCC1CO1 (configuration not stated),"activity change, negative = cytotoxicity",[1],-15% (inactive)
same,Potency,[3],inactive
same,outcome,[5],inactive
same,Potency,[12],inactive
same,Potency,[14],42.2 µM (active)
same,Potency,[16],inactive
same,max response,[17],4.68% (inactive)
same,outcome,[18],inactive
Cc1cc(=O)oc2cc(O)cc(O)c12,Potency,[2],inactive
same,Potency,[3],inactive
same,Potency,[4],inactive
same,outcome,[5],inactive
same,outcome,[6],inactive
same,Potency,[7],6.31 µM (active)
same,Potency,[20],inactive
same,outcome,[10],inactive
same,Potency,[12],inactive
same,Potency,[13],inactive
same,Potency,[14],13.3 µM (active)
same,Potency,[16],inactive
same,max response,[19],-8.02% (inactive)
same,outcome,[18],inactive
C/C=C1/C(=O)C[C@H]2[C@@H]3CCC4=CC(=O)CC[C@]4(C)[C@H]3CC[C@]12C,"activity change, negative = cytotoxicity",[1],-151% (active)
same,Potency,[3],inactive
same,Potency,[4],inactive
same,outcome,[6],inactive
same,Potency,[7],inactive
same,Potency,[8],50.1 µM (active)
same,Potency,[14],3.76 µM (active)
same,Potency,[16],47.3 µM (active)
O=[N+]([O-])c1cc(N(CCO)CCO)ccc1NCCO,Potency,[4],inactive
same,Potency,[7],inactive
same,Potency,[20],inactive
same,outcome,[10],inactive
same,Potency,[11],inactive
same,Potency,[13],inactive
same,Potency,[14],inactive
same,activation,[15],-0.608% (inactive) and 1.27% (inactive)
same,Potency,[16],inactive
same,max response,[17],-24.7% (inactive)
same,Potency,[19],44.7 µM (active)
same,outcome,[18],inactive

# Source: PubChem BioAssay (NCATS)
